# According to ChEMBL document CHEMBL4513216, “Probing the Open Global Health Chemical Diversity Library for Multistage-Active Starting Points for Next-Generation Antimalarials” (ACS Infect Dis, 2020):
# Screen size: about 69,000 compounds; about 8,600 (12%) showed an effect of 50% or more. This excerpt belongs to a sample that is enriched for strong results.
# Tested on: Plasmodium berghei
# Assay: Screen against P. berghei liver stage (PbLuc), transformed with Luciferase, at 10uM
# Assay type: functional, HepG2
# Settings: tested at 10 uM
row,Compound,INHIBITION [%]
1,Cc1nc(CN(C)C2CCN(Cc3nc(C4CC4)no3)C2)no1 (stereo unspecified),40.9
2,Cc1ncsc1COC(=O)c1cccc2c1OCCO2,77.9
3,c1ccc2cc(OCCCN3CCn4c(nnc4C4CC4)C3)ccc2c1,35.9
4,CC(C)NC(=O)N1CCN(CCn2cccn2)c2ncccc2C1,5.89
5,COc1nc2ccccc2cc1CN1CCCC(CNC(C)=O)C1 (stereo unspecified),21.85
6,CN1CCN2CCN(Cc3cc(=O)n4c5c(cccc35)CCC4)CC2C1 (stereo unspecified),13
7,O=C(c1cnccn1)N1CCN2C[C@H](Oc3cccc(F)c3)C[C@H]2C1,47.5
8,Cc1cc(C)cc(C(C)NC(=O)c2ccc(CS(C)(=O)=O)o2)c1 (stereo unspecified),54.3
9,Cc1cc(CNC2CCCN(c3cccnn3)C2)no1 (stereo unspecified),11.8
10,Cc1ccc(C(=O)N2C[C@H]3CCC[C@@]3(COc3ccccn3)C2)nc1,-10.2
11,CC(=O)N1CC(C)CN(C(=O)c2cnccn2)c2ccccc21 (stereo unspecified),60.7
12,Cc1cnn(CC2CCCN2CC(=O)Nc2cc(C)on2)c1 (stereo unspecified),-23.9
13,Cc1ncsc1CCC(=O)N1CCn2cccc2C1c1cccnc1 (stereo unspecified),59.1
14,OCC1CCCN1c1cc(NCc2cccs2)ncn1 (stereo unspecified),31.3
15,COc1cccc(CNC2CCSC2)c1OC (stereo unspecified),-7.85
16,CN(C)C[C@H]1OC[C@@H]2CN(C(=O)NCc3cccc(F)c3)CC[C@@H]21,24.9
17,CCOCC(=O)N1CCC2(CC1)CC(c1ccccc1)CO2 (stereo unspecified),38.5
18,O=C1CCCN1C1CCCN(CCOc2ccc(F)cc2)C1 (stereo unspecified),31.2
19,CCN(Cc1cn(CC2CCNCC2)nn1)CC1CCCO1 (stereo unspecified),-16.3
20,CC(C)c1noc(-c2ccc(-n3cnc(C(=O)O)c3)nc2)n1,2.49
21,CN(C)[C@@H]1CCN(c2ncc(F)cn2)[C@H]1Cc1ccccc1,-101
22,COCCN1CCC2(COCc3cnc(N(C)C)nc32)C1 (stereo unspecified),-6.23
23,CN(Cc1cccnc1)CC1CC12CCN(c1nncs1)CC2 (stereo unspecified),16.9
24,Cc1nccc(N[C@H]2CN(C(=O)CN3CCOCC3)C[C@@H]2C(C)C)n1,43.6

row,Compound,INHIBITION [%]
1,Cc1ccc(Oc2ncccc2CNC(=O)NC2CCCCC2)cn1,19.4
2,COc1ccc(-c2cn3c(n2)CO[C@@H](CNCc2nccn2C)C3)cc1,16.2
3,O=C(NCCCn1cccn1)N1CCCC1c1ccsc1 (stereo unspecified),28.6
4,O=C(NC1CCC1)[C@@H]1C[C@@H]2CCN(CCc3ccccc3)C[C@H]2O1,81.2
5,O=C(NCCCNc1ccc(C(F)(F)F)cn1)c1ccc(F)cc1Br,82.6
6,CC1Cc2ccccc2N1Cc1occc1C(=O)NCC(=O)N(C)C (stereo unspecified),53.9
7,COc1ccccc1CN1CC(O)CN(S(=O)(=O)C(C)C)CC1=O (stereo unspecified),28.3
8,CN(CC1(C)COC1)C(=O)c1cc(-c2ccn(C)n2)nc2ccccc12,18.2545
9,Nc1cc(-c2cc[nH]n2)nc(N2CCCC2)n1,20.5
10,Cc1nc(C)c(C(=O)N2Cc3ccccc3OCC2CN(C)C)o1 (stereo unspecified),11.8
11,CSc1nc2ncc3c(=O)n(CCN4CCCCC4)ccc3n2n1,51
12,CN(C)CCO[C@@H]1CC[C@H]2[C@H]1OCCN2C(=O)COc1ccccc1,22.2
13,CN(C)CCOCc1nnc2n1CCN(Cc1ccco1)C2,-13.7
14,CN1CCCCC12Cc1ccccc1CN(C(=O)C1CCCC1)C2 (stereo unspecified),8.49
15,CC(=O)N1CC(C(=O)Nc2cccc(OC(F)F)c2)C1,26
16,c1coc(CN2C[C@@H]3CN(Cc4ccoc4)CCO[C@@H]3C2)c1,24.6
17,COc1cc2c(cc1CN1CCn3c(CO)nnc3C1)CCC2,3.91
18,Cn1cc(-c2ccc(C3CCCCN3Cc3cccnc3)cn2)cn1 (stereo unspecified),9.05
19,CCn1cc(CN2CCC(N3CCC(O)CC3)CC2)cc1C#N,64.9
20,CCC(C)(C)NC(=O)c1nnn(-c2cccc3c2CCN(C)C3)c1C,36.3
21,Cc1cc(C)n(C2CCN(S(C)(=O)=O)CC2)n1,-0.232
22,Cc1c(C(C)NC2CCOCC2)cnn1-c1ccc(F)cc1F (stereo unspecified),22.3
23,COc1cccc(-c2c[nH]c(C)n2)c1F,-114
24,Cn1ncc2c1C(COCC1CC1)CN(Cc1cccnc1)C2 (stereo unspecified),43.9

row,Compound,INHIBITION [%]
1,O=C(c1cc(C2CC2)[nH]n1)N1CCN(Cc2ccccc2)CC1,-26.6
2,CC(c1nc(C2CC2)no1)N1CCN(CC(=O)N2CCOCC2)CC1 (stereo unspecified),10.7
3,CC(=O)N1CCc2c(nc(-c3cccnc3)nc2N(C)CC(O)CO)C1 (stereo unspecified),-31.4
4,Cc1cnn(CC2CCCCN2Cc2nc(N)c3ccccc3n2)c1 (stereo unspecified),58.2
5,CCCN1CCC(Cc2noc(-c3[nH]cnc3C)n2)CC1,-1.85
6,CNS(=O)(=O)c1cccc(C(C)NCc2cccc(OC)c2)c1 (stereo unspecified),20.1
7,Fc1ccccc1OCCc1cc(C2CNCCO2)n[nH]1 (stereo unspecified),32.8
8,CN1CCN(C(=O)[C@@H]2C[C@@H]3CCN(c4cccc(F)c4)C[C@H]3O2)CC1,23.3
9,OCCN(Cc1ccccc1)Cc1ccsc1,3.96
10,CC(C)c1ccccc1OCCNC(=O)N1CCC(CC(N)=O)CC1,5.76
11,O=C(Cc1cn2ccccc2n1)N1CCCC(n2cccn2)C1 (stereo unspecified),21.5
12,O=C(CCc1ccccc1)NC1CCC2(CCC(=O)N2)CC1 (stereo unspecified),2.58
13,CN(C)c1ccc(CN2CCC(C(O)Cc3ccccc3)CC2)cn1 (stereo unspecified),-42.8
14,Cc1nc(CN2CC[C@@H](OCC3CC3)[C@@H]2Cc2cccnc2)cs1,10.5
15,CCSCCC(=O)NS(=O)(=O)c1ccc2c(c1)OCCO2,41.9
16,Cn1cnnc1C1CCCN(C(=O)c2cc(Cl)c(Cl)n2C)C1 (stereo unspecified),-10.1
17,Cc1nc(N2CCCCC2)ncc1-c1cc(O)nc(N2CCCCC2)n1,25.1
18,Nc1nc(NCCO)cc(N2CCc3c([nH]c4ccccc34)C2)n1,78.5
19,CN(C)C1(CNC(=O)Cc2ccc(F)cc2)CCOCC1,-21.8
20,Cn1cc(NC(=O)NC2CCCN(c3ccccc3Cl)C2=O)cn1 (stereo unspecified),24.8
21,Cc1cc(C(=O)N(C)Cc2cccs2)nc(N2CCCC2)n1,-33.7
22,NC(CC1CCCC1)c1ccccc1 (stereo unspecified),62.2
23,O=C(Nc1ncc[nH]1)c1cc(-c2cccnc2)n[nH]1,57
